This is an account of results in PubChem BioAssay (EPA / NIEHS).

Experiment [1] can be described thus: ATG_M_61_CIS: Attagene CIS-FACTORIAL HepG2 Assay for M61 Transcription Factor (Internal Marker) (AID 2282937). To be noted: HepG2 Attagene CIS-FACTORIAL M61 internal marker reporter; actives raise or lower the signal. In short, it runs like this: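 Fluorescence from labelled cDNA fragments, separated by capillary electrophoresis, quantifies reporter induction. HepG2 cells bearing transiently transfected cis-promoter MRTUs were incubated with test chemical for 24 h; DMSO defined baseline for gain/loss fitting.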

A short description of experiment [2]: ATG_EGR_CIS: Attagene CIS-FACTORIAL HepG2 Assay for human Early Growth Response 1 (EGR1) (AID 2282938). The note with it: HepG2 Attagene CIS-FACTORIAL EGR reporter mRNA; actives raise or lower the signal. In short, it runs like this:
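Cell-based multiplex transcription assay: HepG2 carrying transfected cis-element reporter units, 24 h chemical treatment. Fluorescence from capillary electrophoresis of RT-PCR products gives mRNA levels; fitting is bidirectional relative to DMSO.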

Experiment [3] is described as follows: ATG_M_19_CIS: Attagene CIS-FACTORIAL HepG2 Assay for M19 Transcription Factor (Internal Marker) (AID 2282939). The note with it: HepG2 Attagene CIS-FACTORIAL M19 internal marker reporter; actives raise or lower the signal. In short, it runs like this:
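Signals come from fluorescence of labelled reporter-specific PCR fragments resolved by capillary electrophoresis, following 24 h treatment of HepG2 cells transfected with cis-promoter reporter units; activity was fitted in both directions relative to DMSO.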

Experiment [4] can be described thus: ATG_ERE_CIS: Attagene CIS-FACTORIAL HepG2 Assay for Estrogen Response Element (ERE) (AID 2282940). The note with it: HepG2 ERE cis-reporter, Attagene RNA transcript; actives raise or lower the signal. In short, it runs like this: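 Fluorescence of capillary-separated, FAM-labelled reporter cDNA fragments indicates reporter mRNA levels in HepG2 cells exposed to chemicals for 24 h. Transient transfection with cis-regulated units; data fitted in both directions against DMSO.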

Experiment [5] in a line: ATG_Ets_CIS: Attagene CIS-FACTORIAL HepG2 Assay for human Erythroblast Transformation Specific (ETS) (AID 2282941). To be noted: HepG2 ETS cis-reporter transcription, actives raise or lower the signal. The method in brief:
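HepG2 cells transiently transfected with cis-promoter reporter transcription units were dosed for 24 h; reporter mRNA was measured by RT-PCR, 6-FAM primer extension, HpaI digestion and capillary electrophoresis, with bidirectional fitting against DMSO baseline.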

The target of experiment [6] is Hepatocyte nuclear factor 3-beta (Homo sapiens) (UniProt Q9Y261). Put plainly: ATG_FoxA2_CIS: Attagene CIS-FACTORIAL HepG2 Assay for human Forkhead box A2 (FOXA2) (AID 2282942). The note with it: HepG2 cis-reporter transcription factor activity, 24 h; actives raise or lower the signal. In short, it runs like this:
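In transiently transfected human HepG2 cells, promoter-driven reporter mRNA levels after 24 h chemical exposure are determined via RT-PCR with capillary electrophoresis. DMSO serves as baseline for bidirectional fitting.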

Experiment [7] in a line: ATG_GLI_CIS: Attagene CIS-FACTORIAL HepG2 Assay for human Zinc Finger Protein GLI1 (AID 2282945). The note with it: HepG2, Attagene cis-factorial reporter mRNA, GLI element; actives raise or lower the signal. In short, it runs like this:
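Transiently transfected HepG2 cells report endogenous transcription factor activity via cis-element-driven reporter units. After 24 h compound exposure, reporter mRNA was measured by RT-PCR with capillary electrophoresis; bidirectional fitting against DMSO baseline.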

Experiment [8] is described as follows: ATG_GRE_CIS: Attagene CIS-FACTORIAL HepG2 Assay for human Glucocorticoid Response Elements (GRE) (AID 2282947). The note with it: HepG2 GRE cis-reporter, Attagene multiplex mRNA; actives raise or lower the signal. The method in brief:
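Transiently transfected HepG2 cells carrying GRE cis-reporter units (endogenous TF activity) dosed 24 h; reporter mRNA quantified by RT-PCR, 6-FAM labelling, HpaI digestion and capillary electrophoresis. Bidirectional fit versus DMSO baseline.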

The nature of experiment [9]: ATG_ISRE_CIS: Attagene CIS-FACTORIAL HepG2 Assay for human Interferon Regulatory Factor 1 (IRF1) binding to an Interferon-Stimulated Response Element (ISRE) (AID 2282948). To be noted: HepG2 ISRE cis-reporter (Attagene), mRNA transcription readout; actives raise or lower the signal. The method in brief:
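HepG2 cells transiently transfected with multiplexed cis-promoter reporter units; after 24 h compound exposure, reporter mRNA quantified by RT-PCR, FAM labelling, HpaI digestion and capillary electrophoresis. Bidirectional fit versus DMSO baseline.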

Experiment [10] can be described thus: ATG_M_06_CIS: Attagene CIS-FACTORIAL HepG2 Assay for M06 Transcription Factor (Internal Marker) (AID 2282950). The note with it: HepG2 Attagene CIS-FACTORIAL M06 internal marker reporter; actives raise or lower the signal. The method in brief: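 HepG2 liver cells, 24 h exposure. Reporter transcripts from transfected cis-element constructs quantified by RT-PCR/capillary electrophoresis fluorescence. Bidirectional curve fit against DMSO.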

In experiment [11] the target is Hypoxia-inducible factor 1-alpha (Homo sapiens) (UniProt Q16665). Put plainly: ATG_HIF1a_CIS: Attagene CIS-FACTORIAL HepG2 Assay for human Hypoxia Inducible Factor 1 (HIF1A) (AID 2282951). The note with it: HepG2 Attagene cis-factorial HIF1a reporter transcription; actives raise or lower the signal. In short, it runs like this:
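In this multiplexed cell assay, HepG2 cells bearing transfected cis reporters are dosed for 24 h and reporter mRNA is read by RT-PCR plus capillary electrophoresis; signal increases and decreases are both scored against DMSO.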

The target in experiment [12] is Hepatocyte nuclear factor 6 (Homo sapiens) (UniProt Q9UBC0). Put plainly: ATG_HNF6_CIS: Attagene CIS-FACTORIAL HepG2 Assay for human Hepatocyte Nuclear Factor 6 (HNF6) (AID 2282952). The note with it: HepG2 Attagene cis-factorial HNF6 reporter transcription; actives raise or lower the signal. The method in brief:
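Multiplexed mRNA reporter assay in transfected HepG2; 24 h dosing; RT-PCR plus capillary electrophoresis fluorescence; DMSO-referenced bidirectional curve fitting.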

The target of experiment [13] is Heat shock factor protein 1 (Homo sapiens) (UniProt Q00613). Put plainly: ATG_HSE_CIS: Attagene CIS-FACTORIAL HepG2 Assay for human Heat Shock Transcription Factor 1 (HSE) (AID 2282953). The note with it: HepG2 HSE cis-reporter, Attagene RNA transcription; actives raise or lower the signal. The method in brief:
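Endogenous transcription factor activity captured via cis-promoter reporter units transfected into HepG2; treatment lasted 24 h. Fluorescence intensity of reporter fragments analysed with bidirectional curve fitting, DMSO baseline.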

A short description of experiment [14]: ATG_MRE_CIS: Attagene CIS-FACTORIAL HepG2 Assay for human Metal Responsive Element (MRE) (AID 2282954). The note with it: HepG2 MRE cis-reporter transcription, Attagene multiplex; actives raise or lower the signal. In short, it runs like this: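 HepG2 cells transiently transfected with cis-element-driven reporter units; mRNA measured 24 h after dosing. Reporter transcripts quantified by RT-PCR, FAM labelling, HpaI digestion and capillary electrophoresis; bidirectional fit versus DMSO.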

Experiment [15] is described as follows: ATG_PBREM_CIS: Attagene CIS-FACTORIAL HepG2 Assay for human Phenobarbital-responsive Enhancer Module (PBREM) (AID 2282955). The note with it: HepG2 PBREM cis-reporter, Attagene multiplexed transcription; actives raise or lower the signal. The method in brief:
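After a 24 h incubation with test chemical, transfected HepG2 cells yield total RNA; reporter-specific RT-PCR products are fluorescently labelled, HpaI-digested and resolved by capillary electrophoresis against ROX size standards.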

In experiment [16] the target is Paired box protein Pax-6 (Homo sapiens) (UniProt P26367). Put plainly: ATG_Pax6_CIS: Attagene CIS-FACTORIAL HepG2 Assay for human Paired Box 6 (PAX6) (AID 2282956). The note with it: HepG2 CIS-FACTORIAL PAX6 reporter transcription, RNA readout; actives raise or lower the signal. In short, it runs like this:
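HepG2 cells transiently transfected with multiplexed cis-promoter reporter units (endogenous TF activity) were dosed for 24 h. Reporter mRNA was quantified by RT-PCR, 6-FAM labeling, HpaI digestion and capillary electrophoresis; bidirectional fitting versus DMSO baseline.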

The nature of experiment [17]: ATG_GATA_CIS: Attagene CIS-FACTORIAL HepG2 Assay for human GATA Binding Protein (AID 2282944). The note with it: HepG2 GATA cis-element reporter, Attagene multiplex mRNA; actives raise or lower the signal. In short, it runs like this: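 After transfecting HepG2 cells with multiple cis-regulated reporter units, chemicals are dosed for 24 h; isolated RNA undergoes RT-PCR and fluorescent labeling before capillary electrophoresis, with activity expressed against DMSO.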

Experiment [18] in a line: ATG_M_32_CIS: Attagene CIS-FACTORIAL HepG2 Assay for M32 Transcription Factor (Internal Marker) (AID 2282949).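 Further: background control marker of the multiplexed CIS panel rather than a real target.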 The note with it: HepG2 Attagene cis-factorial M32 reporter, mRNA; actives raise or lower the signal. The method in brief:
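HepG2 cells transiently transfected with multiplexed cis-regulated reporter units, dosed 24 h. Reporter mRNA quantified by RT-PCR, 6-FAM labelling, HpaI digestion and capillary electrophoresis; bidirectional fit vs DMSO.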

In experiment [19] the target is Bile acid receptor (Homo sapiens) (UniProt Q96RI1). Briefly: ATG_IR1_CIS: Attagene CIS-FACTORIAL HepG2 Assay for human Nuclear Receptor Subfamily 1 Group H Member 4 (NR1H4), IR1 submotif (AID 2282946). The note with it: IR1 reporter transcription, actives raise or lower the signal. In short, it runs like this:
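HepG2 cells transiently transfected with multiple cis-promoter-driven reporter units to measure endogenous transcription factor activity; 24 h exposure. Reporter mRNA read by RT-PCR, FAM labelling, HpaI digestion and capillary electrophoresis. Bidirectional fit versus DMSO.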

Experiment [20] is described as follows: ATG_FoxO_CIS: Attagene CIS-FACTORIAL HepG2 Assay for human Forkhead box O (FoxO) (AID 2282943). The note with it: HepG2 Attagene cis-reporter, FoxO element, mRNA; actives raise or lower the signal. The method in brief: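 Read-out: fluorescence of 6-FAM-labelled reporter cDNA fragments resolved by capillary electrophoresis. Transiently transfected HepG2 cells were dosed for 24 h; activity fitted in both directions relative to DMSO controls.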

As a reminder, the AC50 is the concentration giving half of the maximal activity seen.

SMILES strings stand for the structures. Activity calls are given as the source filed them. How the source made its calls: active means hit-call score of the fitted dose curve at least 0.9, where 1 is the maximum; inactive means score below 0.9.

Heat shock factor protein 1 (Homo sapiens), sequence (Q00613 whole entry, looked up, the tested form may be a part): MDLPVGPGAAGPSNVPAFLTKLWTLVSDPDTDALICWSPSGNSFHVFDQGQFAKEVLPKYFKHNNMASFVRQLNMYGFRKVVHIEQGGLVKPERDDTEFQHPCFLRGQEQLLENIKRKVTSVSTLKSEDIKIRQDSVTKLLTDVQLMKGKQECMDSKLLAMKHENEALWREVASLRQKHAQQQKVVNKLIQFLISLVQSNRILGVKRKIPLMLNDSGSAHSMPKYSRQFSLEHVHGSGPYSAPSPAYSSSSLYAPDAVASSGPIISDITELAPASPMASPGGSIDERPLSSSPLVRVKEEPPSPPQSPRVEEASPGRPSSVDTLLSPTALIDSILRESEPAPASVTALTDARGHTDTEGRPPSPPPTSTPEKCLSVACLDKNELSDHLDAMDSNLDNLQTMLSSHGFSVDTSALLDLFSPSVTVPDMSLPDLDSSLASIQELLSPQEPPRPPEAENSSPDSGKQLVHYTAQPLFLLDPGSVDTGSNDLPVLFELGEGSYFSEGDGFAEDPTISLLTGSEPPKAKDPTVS
Hepatocyte nuclear factor 3-beta (Homo sapiens), sequence (Q9Y261 whole entry, looked up): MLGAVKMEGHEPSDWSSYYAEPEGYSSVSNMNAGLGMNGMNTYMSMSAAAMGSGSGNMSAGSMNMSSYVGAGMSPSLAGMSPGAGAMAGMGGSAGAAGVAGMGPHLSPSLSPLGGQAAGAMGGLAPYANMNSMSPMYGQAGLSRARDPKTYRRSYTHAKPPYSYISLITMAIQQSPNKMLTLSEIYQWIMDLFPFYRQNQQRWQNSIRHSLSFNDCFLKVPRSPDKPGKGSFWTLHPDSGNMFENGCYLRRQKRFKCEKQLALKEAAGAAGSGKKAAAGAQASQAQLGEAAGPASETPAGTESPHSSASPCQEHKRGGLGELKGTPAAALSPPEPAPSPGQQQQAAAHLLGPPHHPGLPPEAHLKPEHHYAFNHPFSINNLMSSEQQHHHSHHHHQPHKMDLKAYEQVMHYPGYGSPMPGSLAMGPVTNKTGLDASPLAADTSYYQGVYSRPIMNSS
Paired box protein Pax-6 (Homo sapiens), sequence (P26367 whole entry, looked up): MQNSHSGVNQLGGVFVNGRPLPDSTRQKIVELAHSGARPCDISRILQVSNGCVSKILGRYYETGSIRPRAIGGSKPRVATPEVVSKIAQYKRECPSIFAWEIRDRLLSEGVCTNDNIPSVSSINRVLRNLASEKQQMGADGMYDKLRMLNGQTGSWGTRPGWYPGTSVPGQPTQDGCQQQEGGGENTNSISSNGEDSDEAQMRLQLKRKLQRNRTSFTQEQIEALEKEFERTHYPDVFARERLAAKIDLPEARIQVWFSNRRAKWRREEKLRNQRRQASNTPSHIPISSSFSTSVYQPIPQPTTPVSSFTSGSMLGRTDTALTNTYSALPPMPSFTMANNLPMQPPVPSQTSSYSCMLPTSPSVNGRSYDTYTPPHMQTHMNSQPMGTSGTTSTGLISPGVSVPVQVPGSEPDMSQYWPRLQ
Hepatocyte nuclear factor 6 (Homo sapiens), sequence (Q9UBC0 whole entry, looked up): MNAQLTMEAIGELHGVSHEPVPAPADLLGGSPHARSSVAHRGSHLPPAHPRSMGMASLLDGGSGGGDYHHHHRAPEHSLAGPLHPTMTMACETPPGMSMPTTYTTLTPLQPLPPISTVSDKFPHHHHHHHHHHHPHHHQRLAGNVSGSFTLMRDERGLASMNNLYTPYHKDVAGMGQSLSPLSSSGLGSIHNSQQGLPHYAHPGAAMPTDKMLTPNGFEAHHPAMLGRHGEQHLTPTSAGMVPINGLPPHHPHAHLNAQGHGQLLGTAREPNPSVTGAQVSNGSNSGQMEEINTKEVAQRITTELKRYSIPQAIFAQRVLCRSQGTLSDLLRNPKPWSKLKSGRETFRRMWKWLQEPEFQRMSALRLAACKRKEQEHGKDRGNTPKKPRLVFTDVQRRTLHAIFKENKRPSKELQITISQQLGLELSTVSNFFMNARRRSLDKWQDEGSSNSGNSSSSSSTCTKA
Hypoxia-inducible factor 1-alpha (Homo sapiens), sequence (Q16665 whole entry, looked up): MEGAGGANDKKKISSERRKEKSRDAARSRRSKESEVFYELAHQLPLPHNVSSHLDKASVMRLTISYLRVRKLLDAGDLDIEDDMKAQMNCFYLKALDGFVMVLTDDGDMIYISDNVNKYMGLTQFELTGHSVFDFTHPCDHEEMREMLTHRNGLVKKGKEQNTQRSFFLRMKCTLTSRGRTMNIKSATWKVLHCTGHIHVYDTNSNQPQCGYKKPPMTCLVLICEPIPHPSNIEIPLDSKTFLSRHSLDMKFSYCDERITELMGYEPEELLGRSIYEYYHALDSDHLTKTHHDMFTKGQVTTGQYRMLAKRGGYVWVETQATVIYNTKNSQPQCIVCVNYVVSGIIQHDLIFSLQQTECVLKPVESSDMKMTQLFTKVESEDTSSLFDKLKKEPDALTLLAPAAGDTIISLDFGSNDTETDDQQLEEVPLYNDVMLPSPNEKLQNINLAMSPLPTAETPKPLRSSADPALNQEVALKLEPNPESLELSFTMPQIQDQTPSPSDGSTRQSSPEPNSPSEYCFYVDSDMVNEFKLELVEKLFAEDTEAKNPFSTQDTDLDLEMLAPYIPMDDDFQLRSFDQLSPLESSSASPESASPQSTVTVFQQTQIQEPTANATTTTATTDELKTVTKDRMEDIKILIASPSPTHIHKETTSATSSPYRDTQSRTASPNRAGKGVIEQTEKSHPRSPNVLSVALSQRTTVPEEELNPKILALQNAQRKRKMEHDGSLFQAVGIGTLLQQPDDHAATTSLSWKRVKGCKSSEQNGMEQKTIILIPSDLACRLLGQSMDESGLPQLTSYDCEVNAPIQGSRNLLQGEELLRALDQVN
Bile acid receptor (Homo sapiens), sequence (Q96RI1 whole entry, looked up): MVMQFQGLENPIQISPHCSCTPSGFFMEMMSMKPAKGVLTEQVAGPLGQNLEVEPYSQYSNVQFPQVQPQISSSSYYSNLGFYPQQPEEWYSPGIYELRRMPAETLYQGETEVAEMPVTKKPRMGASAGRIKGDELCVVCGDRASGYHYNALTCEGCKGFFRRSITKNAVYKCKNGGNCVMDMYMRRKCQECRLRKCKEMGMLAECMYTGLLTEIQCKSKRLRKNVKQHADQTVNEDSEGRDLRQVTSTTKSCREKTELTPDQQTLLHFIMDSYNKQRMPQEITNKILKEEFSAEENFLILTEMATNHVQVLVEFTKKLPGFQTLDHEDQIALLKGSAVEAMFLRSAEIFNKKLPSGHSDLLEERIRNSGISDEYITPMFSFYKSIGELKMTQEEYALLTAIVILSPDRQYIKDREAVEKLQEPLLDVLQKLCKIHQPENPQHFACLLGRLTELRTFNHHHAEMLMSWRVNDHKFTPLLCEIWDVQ

Consider `O=C(O)COc1ccc(Cl)cc1`, for which the outcome in experiment [1], in [2], in experiment [3], in experiment [4], in experiment [5] and in experiment [6] was inactive. For the same compound, the result in experiment [7], in [8], in experiment [9], in experiment [10], in experiment [11] and in experiment [12] was inactive. The compound was classed as inactive in experiment [13], in experiment [14], in experiment [15] and in experiment [16].
`CCC(C)(C#N)N=NC(C)(C#N)CC` (centres undefined): the outcome in experiment [1], in [2], in experiment [3], in experiment [4], in [5] and in experiment [6] was inactive. Also, the compound was classed as inactive in [17], in experiment [7], in [9], in experiment [18], in experiment [10] and in experiment [11]. Moreover, the outcome in experiment [12], in [13], in [14], in experiment [15] and in [16] was inactive.
Take `CN(CCCC(O)c1cccnc1)N=O` (centres undefined): the result in experiment [1], in experiment [2], in experiment [3], in experiment [4], in [5] and in [6] was inactive. The call in experiment [17], in experiment [7], in experiment [19], in experiment [8], in experiment [9] and in experiment [10] was inactive. The compound was called inactive in [11], in [12], in experiment [13], in experiment [14] and in experiment [16].
In the case of `OC(c1ccc(Cl)cc1)(c1ccc(Cl)cc1)c1cccnc1`, the compound was classed as inactive in [1], in experiment [2], in [3], in experiment [4], in experiment [6] and in experiment [20]. In addition, the outcome in experiment [17], in experiment [8], in experiment [9], in experiment [18], in [10] and in experiment [11] was inactive. The compound was classed as inactive in experiment [12], in experiment [13], in experiment [14], in experiment [15] and in experiment [16]. The AC50 was 9.04 µM (active) in experiment [7] and 13.6 µM (active) in [19].
